High-throughput results deposited in PubChem BioAssay by several laboratories.
Mtb hypoxia rep – inhibitors of hypoxia-regulated fluorescent reporter in Mycobacterium tuberculosis; M. tuberculosis hypoxia-regulated fluorescent reporter, fluorescence; fluorescence inhibition, % (no concentration beside the values); 300,000 compounds, 0.1% hits; AID 1159583; in the data active = fluorescence inhibition mostly above about 23%, no sharp cut-off; inactive = mostly below about 17%
FBA Mtb inh – inhibits M. tuberculosis FBA enzyme | purified M. tuberculosis FBA, fluorescence read-out | 360,000 compounds, 2.3% hits | inhibition, % at 1 µM; in the data active = inhibition above about 27%;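 note: 0% = vehicle and 100% = reference inhibitor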
Target sequence (P9WQA3 whole entry, looked up): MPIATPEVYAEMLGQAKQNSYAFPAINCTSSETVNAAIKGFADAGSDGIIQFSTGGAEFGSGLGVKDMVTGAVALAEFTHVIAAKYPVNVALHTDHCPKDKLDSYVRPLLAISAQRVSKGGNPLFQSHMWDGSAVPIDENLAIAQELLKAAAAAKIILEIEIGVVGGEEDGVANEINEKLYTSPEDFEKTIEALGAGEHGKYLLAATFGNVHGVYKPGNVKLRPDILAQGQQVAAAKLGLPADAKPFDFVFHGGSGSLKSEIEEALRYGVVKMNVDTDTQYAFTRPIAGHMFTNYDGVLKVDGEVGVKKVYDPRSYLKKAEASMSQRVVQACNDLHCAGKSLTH
Mtb bLac sens – beta-lactam sensitization of Mtb H37Rv; AID 434955; 330,000 compounds, 0.27% hits; inhibition, % at 25 µM; M. tuberculosis H37Rv growth with meropenem, percent inhibition; call rule not given here;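 note: growth measured after seven days incubation then overnight dye step; 0% = bacteria only wells and 100% = bacteria with antibiotic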
GDH-TPI counter – inhibits GDH-TPI coupling enzymes, artifact for Mtb FBA screen; GDH-TPI coupled enzyme counterscreen, NADH absorbance; inhibition, % at 4.8 µM; 360,000 compounds, 1.2% hits; AID 588335; in the data active = inhibition above about 30%;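 note: 0% = DMSO wells and 100% = wells lacking the enzyme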
DUSP3 inh – inhibitors of human VHR1 phosphatase (DUSP3) | P51452 | recombinant VHR phosphatase, pNPP absorbance | inhibition, % at 13.3 µM | 290,000 compounds, 0.52% hits; in the data active = inhibition above about 50%
Target sequence (P51452 whole entry, looked up): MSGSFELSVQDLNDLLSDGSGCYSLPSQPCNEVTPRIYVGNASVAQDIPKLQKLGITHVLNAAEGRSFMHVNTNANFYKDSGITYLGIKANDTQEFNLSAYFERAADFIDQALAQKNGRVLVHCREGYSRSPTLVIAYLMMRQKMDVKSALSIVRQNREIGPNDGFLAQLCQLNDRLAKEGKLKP
The depositor's hits bear a star; u = inconclusive; x = not tested or not shown; + = active, no number. Sampled rows, rich in hits. Any-hit rate of the full collection: about 3.6%.

SMILES	Mtb hypoxia rep	FBA Mtb inh	Mtb bLac sens	GDH-TPI counter	DUSP3 inh
O=C(NCCCN1CCCC1)c1ccc2c(c1)N(Cc1cccc(Cl)c1)C(=O)c1ccccc1S2(=O)=O	x	-2.7	x	-1.8	x
COc1ccc(/C=C2\SC(=S)N(CCC(=O)N(CCO)Cc3ccccc3)C2=O)cc1OC	-0.2	1.2	1.8	5.5	57.3*
O=C1Nc2ccccc2C1=NN1CCOCC1	6.1	x	x	x	x
N#CC(C(=O)Oc1ccccc1)=C1C=CC=CN1	5.0	x	x	x	x
Cn1c(/C(C#N)=C(\O)c2ccc([N+](=O)[O-])cc2)nc2ccccc21	2.8	1.4	2.7	-5.7	13.2
O=C1C(Cl)=C(N2CCCCCC2)C(=O)N1c1ccccc1Cl	1.2	-0.9	u	-1.5	16.5
Cc1ccc(C2N(C)c3ccccc3-c3nc4ccccc4n32)o1 (stereo unspecified)	4.1	183.1*	9.3	19.1	-12.3
O=C(Nc1cccc(-c2cn3cccnc3n2)c1)Nc1ccccc1F	-6.3	10.0	-9.4	15.1	20.4
CCCCCCOc1ccc(C=c2sc(=C(C#N)C(=O)NCc3ccco3)n(-c3ccccc3)c2=O)cc1	16.9	x	x	x	x
N#C/C(=N/Nc1ccccc1F)C(=N)N1CCOCC1	x	-0.9	0.8	31.7*	6.0
C=CCN1c2ccccc2[C@]23CC(C(=O)OC)N(C(=O)NC4CCCC4)C2=NC(C(=O)OC)=C(C(=O)OC)C13 (stereo partly specified)	-9.5	x	x	x	x
O=C(NC(c1ccccc1)C1CC1C(=O)NCc1ccccn1)OCc1ccccc1 (stereo unspecified)	17.1	x	x	x	x
COc1ccc(/C=C/C(=O)Nc2nc(C)c(C(=O)N(C)C)s2)cc1OC	-0.5	2.2	-1.1	34.1*	-1.7
COc1ccc(C=NNC(=O)c2ccc(NS(=O)(=O)c3cccs3)cc2)cc1	4.1	x	x	x	x
Cc1ccc(/C=N/NC(=O)c2ccccn2)s1	x	-0.4	95.6	31.6*	-0.9
CC(=O)Nc1cccc(C(C)=NNC(=O)c2ccc(O)cc2)c1	2.7	x	x	x	x
Cc1sc2ncnc(N/N=C/c3ccc(O)cc3)c2c1C	x	1.3	9.5	48.0*	-3.4
O=[N+]([O-])c1ccc(OCc2cn(C(CO)c3ccccc3)nn2)c(Br)c1 (stereo unspecified)	10.3	x	x	x	x
CN1C(=O)S/C(=C/c2cccnc2)C1=O	-2.9	-4.5	6.5	31.5*	3.6
CCOc1ccc2nc(N3CCCC(C(=O)NC4CCCC4)C3)sc2c1 (stereo unspecified)	2.4	0.4	-4.2	1.7	52.7*
N#Cc1c(-c2ccccc2)cc(-c2ccc(O)cc2)nc1N	24.9	17.3	42.4	23.4	-14.6
O=C(N/N=C/c1cc(Cl)c(O)c(Cl)c1)c1cc2c(ccc3ccccc32)o1	x	3.5	u	32.0*	-8.7
O=C(Cn1ccc2ccccc2c1=O)NCCC(=O)N1CCCCC1	2.0	2.1	1.6	2.3	1.1
Cc1sc2ncnc(N3CCC(C(=O)Nc4nnc(SCc5ccccc5F)s4)CC3)c2c1C	11.2	138.1*	-1.0	0.0	x
O=C1NC(c2ccc(Cl)cc2)Nc2ccccc21 (stereo unspecified)	-0.3	7.8	1.5	-3.8	7.8
SMILES	Mtb hypoxia rep	FBA Mtb inh	Mtb bLac sens	GDH-TPI counter	DUSP3 inh
CN1/C(=C\C(=O)COC(=O)CN2C(=O)C3CC=CCC3C2=O)C(C)(C)c2ccccc21 (stereo unspecified)	6.9	7.9	3.1	36.8*	11.7
Cc1ccc(-n2ccc(=O)c(C(=O)Nc3ccc(S(=O)(=O)Nc4nccc(C)n4)cc3)n2)cc1	18.8	-3.8	0.7	35.3*	15.0
COC(=O)c1ccc(COc2ccc(/C=N/Nc3nc(C)cc(=O)[nH]3)cc2)cc1	x	-0.2	1.4	36.4*	5.4
CCOC(=O)CSC1=Nc2ccccc2C2=NC(CC(=O)NCc3cccs3)C(=O)N12 (stereo unspecified)	6.0	4.5	-2.5	9.1	9.4
CCC(=O)c1ccc(N2CCN(C(=O)c3cccs3)CC2)c(F)c1	x	2.3	2.2	32.2*	-10.3
O=C1CCC/C1=C/Nc1cccc(F)c1	-5.9	-1.0	6.5	34.6*	17.2
COCCNC(=O)c1cc2cc3ccc(OC)cc3nc2o1	-4.9	+	-1.9	22.1	30.8
N#C/C(=C(/O)CSc1n[nH]c(N)n1)c1nc2ccccc2[nH]1	14.8	3.7	-3.1	31.6*	18.8
CCC(C)C(NC(=O)OCc1ccccc1)c1nnc(C(NC(=O)OCc2ccccc2)C(C)CC)o1 (stereo unspecified)	20.9	x	x	x	x
NC(=O)C1CCN(C(=O)c2cc(-c3ccc(Cl)s3)nc3ccccc23)CC1	-13.3	126.5*	1.7	34.2*	x
Cc1ccccc1S(=O)(=O)Cc1ccc(C(=O)NCCCN2CCCC(C)C2)o1 (stereo unspecified)	-11.3	1.0	4.3	1.7	45.8
COc1cc2c(cc1OC)CN(CC(=O)Nc1ccccc1SC)CC2	10.6	0.7	-4.4	-1.2	17.9
O=C(N/N=C/c1ccccn1)c1cc(-c2ccc3ccccc3c2)n[nH]1	x	6.4	85.5	8.1	50.8*
NC(=O)NN=Cc1cn(CC(=O)Nc2ccc(F)cc2)c2ccccc12	70.1*	x	x	x	x
Cc1ccc(-c2cc(C(=O)N(C)CC(=O)Nc3ccccc3Br)c3ccccc3n2)o1	0.1	120.5*	-5.6	11.3	x
CC(NC(=O)/C(C#N)=C/c1ccco1)c1ccccc1 (stereo unspecified)	1.7	-0.9	-6.3	52.5*	2.5
O=C(NN=Cc1ccccc1[N+](=O)[O-])c1ccc2nc[nH]c2c1	-1.7	x	x	x	x
Cc1c(O)c(CN2CCCCC2)cc2c1oc(=O)c1ccccc12	-3.3	2.7	97.7	0.6	30.2
O=C(Cn1cncn1)NN=Cc1ccccc1O	16.0	x	x	x	x
CN1C(=O)C2C(C1=O)C(c1ccc(F)cc1)N1C(=O)c3ccccc3NC(=O)C21 (stereo unspecified)	4.9	x	x	x	x
Cn1nc(C(=O)OCc2ccccc2F)c2ccccc2c1=O	-6.4	0.7	2.6	-4.4	10.6
O=C(N/N=C\c1ccc(Cl)s1)c1cccs1	x	-1.9	62.6	32.7*	2.1
Cc1nnc(N/N=C/c2ccc(O)c([N+](=O)[O-])c2)[nH]c1=O	x	-2.9	20.3	47.4*	28.2
CC(=O)c1ccc(OCc2cc(C(=O)N3CCC[C@H]3CO)no2)cc1	5.4	-0.1	-6.1	5.1	59.8*
O=C(O)c1ccc(N/N=C/c2ccc(OC(=O)c3cccc(Cl)c3)cc2)cc1	x	7.7	-0.9	31.4*	37.7
SMILES	Mtb hypoxia rep	FBA Mtb inh	Mtb bLac sens	GDH-TPI counter	DUSP3 inh
COc1cc2c(cc1OC)-c1c3c(cc4c1C(C2)N(C)CC4)OCO3 (stereo unspecified)	7.9	x	x	x	x
Fc1ccccc1-n1c(-c2ccc3ccccc3n2)n[nH]c1=S	8.0	5.4	5.6	10.1	52.9*
COc1ccc2nc(-c3ccccc3)cc(C(=O)N3CCC3)c2c1	-7.9	148.7*	4.0	10.1	x
Cc1coc2cc3oc(=O)c(CCC(=O)N4C[C@H]5C[C@@H](C4)c4cccc(=O)n4C5)c(C)c3cc12	x	17.1	-3.2	11.8	20.6
O=C(NC1CC1)c1cc(-c2ccc(Br)cc2)nc2ccccc12	6.8	-0.4	1.2	1.9	x
COc1ccc(-c2cc(C(F)F)n3ncc(C(=O)N4CCCCC4)c3n2)cc1	15.6	26.0	-6.5	41.8*	9.1
N#Cc1cc2cc3c(cc2nc1SCC(=O)N1CCOCC1)OCCO3	4.8	0.8	5.1	-0.7	1.8
Cc1c(CC(=O)NCC(=O)NCC(=O)N[C@@H](Cc2ccccc2)C(=O)O)c(=O)oc2c(C)c(O)ccc12	x	+	x	11.8	x
C=CCN1C(=O)C(Cc2ccc(F)cc2)SC1=NN=Cc1ccco1 (stereo unspecified)	12.5	x	x	x	x
